Bioassay records: PubChem, several laboratories
Rows were chosen to be rich in hits. Some 5.4% of all compounds tested hit in one or more screens of this group.
APOBEC3A inh: blocks human APOBEC3A ssDNA deamination; P31941; recombinant A3A, FAM/TAMRA ssDNA deamination fluorescence; inhibition, % at 20 µM; 0.41% of 330,000 active; AID 493011;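 active = at least 40% inhibition at 20 µM here, with at most 30% in a related deaminase screen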;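 note: plate controls were A3A with DMSO for no effect and wells lacking A3A enzyme for full effect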
Target sequence (P31941 whole entry, looked up): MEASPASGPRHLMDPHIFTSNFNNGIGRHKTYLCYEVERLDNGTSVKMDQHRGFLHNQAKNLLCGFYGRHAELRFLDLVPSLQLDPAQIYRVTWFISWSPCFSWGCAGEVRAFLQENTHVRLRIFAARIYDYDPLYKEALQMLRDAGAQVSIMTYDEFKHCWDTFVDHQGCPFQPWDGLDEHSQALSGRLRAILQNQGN
APOBEC3G inh: APOBEC3G (human) deaminase inhibition; Q9HC16; recombinant A3G, ssDNA deamination FAM/TAMRA fluorescence; inhibition, % at 20 µM; 0.28% of 330,000 active; AID 493012;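 active = inhibition of at least 40% at 20 µM, with no more than 30% in the related APOBEC3A deaminase screen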;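 note: plate controls were DMSO wells with A3G for no effect and wells lacking A3G enzyme for full effect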
aDG glyco act: increases alpha dystroglycan glycosylation. Pro5-aDG cells, alpha-DG glycosylation AlphaScreen (IIH6); 0% Pro5, 100% B10-LARGE cell signal. activation, % at 10 µM. 0.22% of 360,000 active. AID 624168;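 active = activation of at least 8% versus controls, or a plate z-score of at least 8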;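 note: Pro5 are CHO cells carrying HIG-tagged alpha-DG that lacks glycosylation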
rCAG binder: binds r(CAG) RNA repeats; r(CAG) RNA repeat, TO-PRO-1 dye displacement fluorescence; inhibition, % at 3 µM; 1.3% of 370,000 active;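 active = inhibition above the plate cutoff, the mean of all test compounds on that plate plus 3 SD, cut at about 35% in these data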;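 note: 0% = DMSO alone and 100% = 100 µM mitoxantrone as full dye displacement; higher means more dye released from RNA so lower well fluorescence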
ALR inh: inhibitors of human sulfhydryl oxidase ALR; 3.8% of 290,000 active; inhibition, % (test concentration not listed); P55789; purified ALR, DTT oxidation, H2O2 HRP-luminol luminescence; AID 485317;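 active = mean replicate inhibition above about 79%, with every replicate also reaching it, limit read from the data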
Target sequence (P55789 whole entry, looked up): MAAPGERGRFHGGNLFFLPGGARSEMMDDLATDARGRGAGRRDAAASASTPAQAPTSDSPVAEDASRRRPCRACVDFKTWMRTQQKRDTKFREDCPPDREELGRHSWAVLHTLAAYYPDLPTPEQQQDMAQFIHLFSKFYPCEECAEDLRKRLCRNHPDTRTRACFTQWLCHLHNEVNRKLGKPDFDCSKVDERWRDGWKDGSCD
PHOSPHO1 block: PHOSPHO1 (human) inhibition. AID 1565. inhibition, % at 13.3 µM. recombinant PHOSPHO1, absorbance phosphatase assay. 1.1% of 290,000 active; in the data active = inhibition above about 60%
The depositor's hits bear a star; . = no result given.

SMILES	APOBEC3A inh	APOBEC3G inh	aDG glyco act	rCAG binder	ALR inh	PHOSPHO1 block
CCCC(=O)OC12CCCN(C1)/C(=C/c1cccc(Cl)c1)C2 (centres undefined)	.	.	.	-1.3	.	.
CCn1c(N)c(C(=O)NCc2cccnc2)sc1=S	-1.8	-6.7	0.1	-1.3	98.5*	0.1
O=C(CSc1ccccc1)Nc1ccc(N2CCN(c3ccccc3)CC2)c(F)c1	-2.0	-3.7	0.4	1.3	99.7*	33.8
COc1cccc(OC)c1C(=O)N1CCN=C1SCc1cccnc1	-2.3	-3.0	-0.1	0.0	98.6*	10.2
COCc1[nH][nH]c(=O)c1C=Nc1ccc(Oc2ccccc2)cc1	2.1	1.3	-0.1	-3.0	98.7*	21.4
COc1cc(OC)c(NC(=O)C(Sc2nc(C)cc(C)c2C#N)c2ccccc2)cc1Cl (centres undefined)	.	.	.	0.9	.	.
Cc1ccc(/C=N/NC(=O)c2ccco2)cc1	-4.9	-10.9	0.0	-1.3	1.5	-9.9
S=C(N=Nc1ccccc1)NNc1ccccc1	-4.2	-7.4	-0.3	4.5	99.3*	-8.7
O=C(CSc1nnc(-c2cc3ccccc3cc2O)n1Cc1ccco1)c1ccc(F)cc1	1.5	-5.7	-0.2	12.4	-1.4	81.4*
Clc1cccc(CN2CCN(c3ncc(Cc4ccccc4)cn3)CC2)c1Cl	.	.	.	2.5	.	.
Cc1nc2c3ccccc3nc(NNC(=O)CCC(=O)NC3CCCC3)n2n1	6.3	-5.7	-0.1	-0.6	78.5*	1.8
COC(=O)[C@]12C[C@H](CC(=O)N3CCOCC3)C(=O)N(Cc3ccc4c(c3)OCO4)C1=C[C@H](COCc1ccccc1)O[C@@H]2C	.	.	.	-0.1	.	.
Cc1ccc(NC(=O)c2ccc(=O)[nH]n2)cc1S(=O)(=O)Nc1ccc(SC(F)F)cc1	7.1	1.3	0.1	32.9	98.7*	.
COc1ccc2c(c1)[C@@H](NC(=O)c1ccncc1)[C@H](C)[C@H]2c1ccccc1	.	.	.	2.2	.	.
CCN(CC)S(=O)(=O)c1ccc(=O)n(CC(=O)N2CCCc3cc(C)ccc32)c1	-5.9	-6.7	0.1	-1.2	-0.1	.
O=C1CS/C(=N/N=C2CCCC2)N1	-1.3	-5.5	0.4	2.1	1.2	-15.2
Cc1ccc(-c2nn(-c3ccccc3)cc2/C=N/n2c(-c3ccncc3)n[nH]c2=S)cc1	-5.5	-8.8	-0.2	4.0	-14.3	-161.3
C=CCn1c(SCC(N)=O)nnc1-c1ccc(C)cc1	.	.	.	1.0	.	.
COc1cccc(CNC(=O)[C@H]2CCCN2C(=O)[C@H]2CCCN2C(=O)OC(C)(C)C)c1	.	.	.	1.3	.	.
CC1CCN(C(=S)c2ccc(N(C)C)cc2)CC1	-3.7	-6.5	0.1	-3.3	99.1*	27.4
CNc1ccc(Br)cc(C(=O)/C=C/c2ccc3c(c2)OCO3)c1=O	33.6	25.3	-0.1	32.8	1.5	-134.8
COC(=O)[C@]12C[C@H](CC(=O)N3CCN(C(=O)c4ccco4)CC3)C(=O)N(Cc3cccc4ccccc34)C1=C[C@H](C(C)C)O[C@@H]2C1CC1	.	.	.	7.7	.	.
CCOC(=O)[C@@]12CCCC3=C1N(CCC3)C(=O)[C@H]2CC(=O)NCC1CCCCC1	.	.	.	1.1	.	.
COC(=O)c1ccc(C(=O)OCCCc2nc3ccc(N)cc3[nH]2)cc1	-4.2	-7.5	-0.2	2.7	89.6*	-3.5
COc1ccc(CN(C2CCCC2)S(=O)(=O)c2cc(Br)ccc2Br)c(OC)c1	.	.	.	6.7	.	.
SMILES	APOBEC3A inh	APOBEC3G inh	aDG glyco act	rCAG binder	ALR inh	PHOSPHO1 block
Cc1cccn2c(=O)nc(SCC(=O)N3CCN(c4ccccc4)CC3)nc12	1.9	-5.2	0.1	-0.9	85.6*	.
COc1ccccc1CNc1ncc(-c2ccc(F)cc2)n1C	-5.2	-8.5	0.0	-1.3	97.7*	24.7
COc1ccccc1CN1CCC(n2nccc2NC(=O)CCOc2ccccc2)CC1	0.3	-8.1	0.0	-9.4	-2.5	75.0*
COc1cccc(NC(=O)CSCc2cc(=O)n3ccsc3n2)c1	-2.6	-3.1	-0.1	.	99.1*	-4.1
CC(=O)Nc1ccc(NC(=O)Cc2sc(C)nc2-c2ccc(C)cc2)cc1	25.7	11.6	-0.1	3.0	.	4.1
CC(C)NC(=O)c1nn2c(C(F)(F)F)cc(-c3ccco3)nc2c1Cl	-1.9	-8.0	0.1	-1.6	85.9*	3.4
CC(C)CCNC(=O)C1CCN(S(=O)(=O)c2ccc3c(c2)CCC(=O)N3)CC1	-2.1	-4.7	0.4	0.0	84.5*	2.7
